This note sets out measurements from PubChem BioAssay (NCI).

Molecules are shown by their SMILES. Values joined by “and” are separate entries in the source; they are usually repeats but may differ in a detail not shown here. Equal entries are not always repeated. This is part of a sample that, as a whole, favours compounds with a hit. Of some 83,000 tested, about 20% had one in any assay.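 Single-dose data. Exposure time 48 hours. Values below 10 considered active.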 A number with no mark means an inactive call. Active and inactive are the calls of the source.

In this assay the test system is HL-60(TB) leukemia. Briefly: NCI-60 one-dose screen, 48 h (100 = growth as untreated, 0 = no growth, -100 = all killed). The conditions noted are these: 10 µM unless noted.
For the compound `N#Cc1nc(-c2ccccc2)oc1S(=O)(=O)N1CCOCC1`, the growth is 5.5% (active).
Then `CC1(C)CC(=O)NC1=O`, with 111%; and `C/C(=N\O)c1ccc(NC(=O)CSc2nnc(-c3ccccc3)n2-c2ccccc2)cc1`, with 90.4%; and `COc1cc2nc(N3CCC[C@@H](NC4=CC(=O)c5ccccc5C4=O)C3)nc(N)c2cc1OC`, with -60.3% (active).
Regarding `CCCN1CCN(c2ccc3nc(-c4ccc5nc(-c6ccc(C(F)(F)F)cc6)[nH]c5c4)[nH]c3c2)CC1`, the growth is -40.7% (active).
Then `COc1cc(/C=C/C(=O)c2cccc(Nc3nc(Nc4ccccc4)nc(Nc4ccccc4)n3)c2)cc(OC)c1OC`, with 9.01% (active); and `CCC(=O)Oc1ccc(-c2ccccc2)cc1Br`, with 96.5%.
Consider `CCCCOC1NC(=O)NC(=O)C1(F)C(=O)OCC` (stereo not given), for which the growth was 63.5%.
For the compound `Cc1ccc(N)c(S(=O)(=O)O)c1`, the growth was 74.5%.
For the compound `N#CC(C#N)=C/C=C/c1cccc([N+](=O)[O-])c1`, the growth was -10.5% (active) and -9.74% (active).
`COCCOc1cnc2ccn([C@H](C)c3nnc4c(F)cc(-c5cnn(C)c5)cn34)c(=O)c2c1`: the growth was 136%.
Then `COc1ccc(/C=C/C(=O)Nc2cccnc2Nc2ccc(F)cc2)cc1`, with 84.3%; and `CN(C)Cc1ccc[nH]1`, with 109%.
The result for `COc1ccc(C2c3cccn3-c3ccccc3N2C(C)=O)cc1` (stereo not given) reads -49.9% (active); that for `COc1cc2c(c(OC)c1OC)CCC(c1cccc(C(=O)Nc3cccc(Cl)c3)c1)O2` (stereo not given), 82.7%.
The result for `COc1cc2ncnc(-n3ncc4cc(NC(=O)Nc5ccc(Cl)c(Cl)c5)ccc43)c2cc1OC` reads 15.3%.
Take `CCN(CC)CCOc1ccc(NC(=O)C(C(C)C)N2C(=O)/C(=C/c3ccc(Br)cc3)SC2=S)cc1` (stereo not given): the growth was 27.6%.
Then `O=C(Nc1cccc(Cl)c1)c1cc(Cl)ccc1O`, with -32.4% (active); and `Nc1ccc(S(=O)(=O)c2ccc(N)cc2)cc1`, with 67.4%; and `COc1ccc(-c2nc(N)ncc2Oc2ccccc2OC)c(O)c1`, with -21.8% (active).
The result for `O=C(c1ccc(Cl)cc1)N1CCN(c2ccnc3cc(Cl)ccc23)CC1` reads 102%.
`CCOC(=O)c1cc(/C(=N\O)c2cc(OC)c(OC)c(OC)c2)n2c(C)cccc12`: the growth was 3.22% (active).
In the case of `CCCCCCCCCCCCCCCCCCOc1ccccc1CC(=O)NCC[N+]1(C)CCCC1`, the growth was 39.7%.
Consider `O=c1c2cc(F)ccc2oc2c(NCCNCCO)nc3ccccc3c12`, for which the growth was 70.5%.
For the compound `Nc1ccc2c(c1)Cc1cc(N)c(Br)cc1-2`, the growth was 86.4%.
Consider `O=C1c2c(c3c4ccc(Br)cc4oc3c3[nH]c4ccccc4c23)C(=O)N1O`, for which the growth is 25%.
The result for `O=P(O)(O)OC1C(OP(=O)(O)O)C(OP(=O)(O)O)C(OP(=O)(O)O)C(OP(=O)(O)O)C1OP(=O)(O)O.[Cu+2]` (stereo not given) reads 92.6%; that for `CCCc1c(C)nc2scc(-c3ccc(Cl)cc3)n2c1=O`, 98%; that for `Cc1c(Cc2ccccc2)c(=O)oc2c(C)c(OCC(=O)n3nc(C#N)cc3N)ccc12`, 101%.
Then `Cc1cc(NC(=O)CSCC(=O)O)no1`, with 88.9%; and `O=C1CCCN1c1cccc2cccnc12`, with 101%.
In the case of `CCOC(=O)c1c2c(n3ccc(C)cc13)C(=O)c1ccccc1C2=O`, the growth was 76.1%.
Turning to `COc1ccc(-n2c(C)nc3c(c(C)nn3-c3ccccc3)c2=O)cc1`, the growth is -18.3% (active).
`C=C1CCC[C@]2(C)CCC[C@H](C)[C@@H](OC(C)=O)[C@@H]3OC(=O)C(=C)[C@@H]3C[C@H]1O2`: the growth was 41.8%.
For `O=c1[nH]c2ccccc2n1C1CCN(CCOc2ccccc2)CC1`, the growth is 50%.
Then `CC1(C)CC[C@]2(C(N)=O)CC[C@]3(C)C(=CC[C@@H]4[C@@]5(C)C/C(=C/c6cccnc6)C(=O)C(C)(C)[C@@H]5CC[C@]43C)[C@@H]2C1`, with -24.7% [100 µM] (active).
Turning to `O=[N+]([O-])c1cccc(/C=C/c2ccc3ccccc3n2)c1`, the growth was 90.8%.
In the case of `CCN(CC)c1ccc(C(=N)c2ccc(N(CC)CC)cc2)cc1`, the growth was -23.4% (active).
`CCOC(=O)c1cc(C(=O)c2cc(OC)c(OC)c(OC)c2)n2ccc(-c3ccncc3)cc12`: the growth was 65%.
Then `CCCCCCCCCCCCCCCC(N)c1ccccc1` (stereo not given), with -14.3% (active).
